High-throughput results deposited in PubChem BioAssay by Buhrlage Lab, Dana-Farber Cancer Institute and Novartis Institutes for BioMedical Research (Cambridge, Mass).
USP10 inh – blocks human USP10 ubiquitin-rhodamine cleavage | actives 1.1% (n = 47,000) | Q14694 | AID 1645856 | purified USP10, Ub-rhodamine fluorescence, 60 min | inhibition, % at 20 µM
USP8 inh – human USP8 deubiquitinase inhibition. purified USP8, Ub-rhodamine cleavage fluorescence, 30 min. inhibition, % at 20 µM. actives 4.2% (n = 47,000). AID 1645853
USP17 block – human USP17-like deubiquitinase inhibition; A8MUK1; purified USP17, Ub-rhodamine cleavage fluorescence, 3 h; inhibition, % at 50 µM; actives 6.5% (n = 47,000)
USP7 block – human USP7 deubiquitinase inhibition | Q93009 | purified USP7, Ub-rhodamine cleavage fluorescence | inhibition, % at 20 µM | actives 0.3% (n = 47,000) | AID 1645854
USP30 inh – human USP30 deubiquitinase inhibition | purified USP30, Ub-rhodamine cleavage fluorescence | inhibition, % at 25 µM | actives 5.3% (n = 47,000)
UCHL1 block – blocks human UCHL1 ubiquitin-rhodamine cleavage; P09936; purified UCHL1, Ub-rhodamine cleavage fluorescence; inhibition, % at 20 µM; actives 0.2% (n = 47,000)
Active calls of the source: *; · = not tested or not shown. An excerpt weighted towards active compounds, which were near 12% of everything screened. No stated cut-off is given here; in the data, active means inhibition above about 30%; inactive means the rest.

SMILES | USP10 inh | USP8 inh | USP17 block | USP7 block | USP30 inh | UCHL1 block
O=C(Nc1ccc(Cl)cc1F)c1cc(-c2ccncc2)n[nH]1 | 6 | -2 | 67* | 3 | 74* | 0
CCCCC/C=C/C=C/C(=O)OC1C(O)CC(c2ccc3c(c2O)C(=O)c2c(O)cc4cc(C)cc(O)c4c2C3=O)OC1C (centres undefined) | 27 | 57* | 88* | -1 | 26 | 19
CCOC(=O)c1[nH]c2c(c1Cc1ccccc1OC)C(=O)CC(C)(C)C2 | 1 | 2 | 37* | -14 | · | 8
Cc1ccccc1-n1nc2c(c1NC(=O)c1cccs1)CS(=O)(=O)C2 | -4 | -24 | -12 | -4 | -18 | -3
CC(NC(=O)c1cccc(N2CCCC2=O)c1)c1ccccc1 (centres undefined) | 2 | 16 | 12 | 2 | 27 | 2
O=S(=O)(c1ccc(F)cc1)N1CCC2(CC1)NCCN=C2NCc1ccccc1 | 1 | -3 | -23 | 1 | -2 | -1
Cc1ccc2[nH]c(=O)c(CN(CC3COCCO3)S(=O)(=O)c3ccc(F)cc3)cc2c1 (centres undefined) | 23 | 35* | 76* | 5 | 11 | 0
COc1ccc(-c2cc(C(=O)NCCC3=CCCCC3)nn2C2CCS(=O)(=O)C2)cc1 (centres undefined) | 4 | 6 | 27 | 3 | 17 | 2
Cc1cc(C)c(C#N)c(SCC(=O)Nc2c(C#N)cnn2-c2ccccc2)n1 | 1 | 6 | 37* | 1 | · | 0
O=c1c2ccccc2oc2nc(-c3cccs3)n(-c3ccccc3)c(=O)c12 | 22 | 98* | 57* | 80* | 33* | 49*
O=C1CCSc2ccc(S(=O)(=O)CCC(=O)N3CCc4ccccc4C3)cc2N1 | -1 | -1 | 39* | -1 | 13 | 0
CCOc1ccc(-n2c(=O)c3sccc3n(CC(=O)Nc3cccc(C)c3)c2=O)cc1 | 41* | 22 | 1 | 5 | 0 | 0
CCc1ccc(-c2cc3c(=O)n(Cc4nc(-c5ccccn5)no4)ccn3n2)cc1 | -5 | -17 | 31* | -3 | -95 | -6
CCCNCC(=O)Nc1ccc2c(c1)c1ccccc1n2CC | -3 | -13 | 0 | 1 | · | 1
CCc1nc(SCc2cccc(F)c2)c2oc3ccccc3c2n1 | 6 | 3 | 53* | 5 | 47* | 5
Cc1ccc(S(=O)(=O)N2CCC3(CC2)NC(=O)c2ccccc2N3)c(C)c1 | 4 | 4 | 62* | 9 | -5 | 0
O=C(Nc1ccc(F)cc1)N1CCCn2nnc(COCC3CC3)c2C1 | 1 | 9 | 16 | -3 | 18 | -1
CSc1ccccc1NC(=O)CCCn1nc([N+](=O)[O-])cc1C | 2 | 2 | -12 | -3 | 8 | 1
Cc1ccc2c(Nc3cccc(F)c3)c(C(=O)N3CCCCC3)cnc2n1 | -3 | -39 | -57 | -6 | -276 | -13
COCC(=O)N1CCC(n2c(C3CC3)nc3sc(C)c(C)c3c2=O)CC1 | 4 | -15 | 0 | -17 | 0 | -3
Clc1cccc(COc2ccc(-n3cnnn3)cc2)c1 | 2 | 13 | 12 | -11 | 18 | 4
OC(CNC1CCN(Cc2ccccc2)CC1)COc1ccc(OC(F)(F)F)cc1 (centres undefined) | -3 | -10 | -8 | -7 | 2 | -6
O=[N+]([O-])c1ccccc1C(c1c[nH]c2ccccc12)c1c[nH]c2ccccc12 | -3 | 82* | 54* | -4 | -40 | 6
CN(C)c1ccc(/C=C2/CCCC3C2=NN(C(=O)c2cccs2)C3c2ccc(N(C)C)cc2)cc1 (centres undefined) | -4 | 1 | -1 | -14 | -10 | -13
COc1ccc(CCNC(=O)c2noc3c2CCc2sccc2-3)cc1OC | 5 | 17 | 52* | 3 | -1 | 6
O=C1N[C@H](Cc2c[nH]c3ccccc23)C(=O)N[C@H]1Cc1c[nH]c2ccccc12 | 0 | 0 | 22 | 6 | 36* | 0
O=C(c1cn(-c2cccc(Cl)c2)nn1)N1CCc2ccccc2C1 | 3 | 5 | 8 | 0 | 23 | 0
CCc1ccc(NC(=O)C2Nc3ccccc3S(=O)(=O)N2)cc1 (centres undefined) | 5 | 2 | 41* | 6 | 46* | 3
COc1cccc(Cn2nc3n(C(C)C)c(=O)c4ccc(C(=O)NC(C)C)cc4n3c2=O)c1 | -2 | 9 | 14 | 4 | 15 | 2
